Screening results deposited in PubChem by National Center for Advancing Translational Sciences (NCATS).
TDP1 block – blocks human tyrosyl-DNA phosphodiesterase 1; AID 485290; Q9NUW8; Potency, µM (series often up to 130 µM), most hits filed as inhibitors; actives 0.28% (n = 350,000); recombinant TDP1, AlphaScreen DNA substrate cleavage; further: nearly all actives have a fitted effect of over 40% in size
Target sequence (Q9NUW8 whole entry, looked up): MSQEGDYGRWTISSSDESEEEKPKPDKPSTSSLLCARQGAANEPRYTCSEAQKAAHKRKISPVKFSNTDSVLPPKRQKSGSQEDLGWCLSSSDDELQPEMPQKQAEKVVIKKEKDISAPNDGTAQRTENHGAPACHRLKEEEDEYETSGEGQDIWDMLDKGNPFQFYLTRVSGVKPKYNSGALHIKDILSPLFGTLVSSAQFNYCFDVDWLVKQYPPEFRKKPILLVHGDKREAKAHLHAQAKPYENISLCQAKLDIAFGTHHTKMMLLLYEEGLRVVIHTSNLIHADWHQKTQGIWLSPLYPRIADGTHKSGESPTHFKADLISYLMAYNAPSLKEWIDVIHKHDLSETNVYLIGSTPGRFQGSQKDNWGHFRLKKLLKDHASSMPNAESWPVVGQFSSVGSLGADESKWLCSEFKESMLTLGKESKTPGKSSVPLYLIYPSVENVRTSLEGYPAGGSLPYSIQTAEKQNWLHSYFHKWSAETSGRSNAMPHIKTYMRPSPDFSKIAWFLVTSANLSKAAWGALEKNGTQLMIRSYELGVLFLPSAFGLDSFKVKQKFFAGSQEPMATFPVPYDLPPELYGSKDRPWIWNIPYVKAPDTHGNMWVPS
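Recombinant human Tdp1 (E. coli-expressed, 1 nM final) preincubated with compounds 15 min at room temperature, then 5'-biotin/3'-phosphotyrosine-FITC DNA substrate (15 nM final) added for 5 min. AlphaScreen beads (10 ug/ml final) added 10 min; cleavage lowers signal.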
IL1B secr inh – inflammasome signaling inhibition, IL-1 beta readout; THP-1 LPS/ATP IL-1B secretion, AlphaLISA, 16 h; active compounds read low; activity change, % at 57.5 µM; actives 4.7% (n = 360,000); in the data active means activity change below about -50%; inconclusive means mostly about -30% to -49%
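Secreted IL-1B measured by AlphaLISA bead assay after 16 h compound exposure of THP-1 cells; compounds (final up to 57.5 uM) added 1 h before LPS (250 ng/mL) and ATP (1.25 mM) stimulation; lower signal means less secretion.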
TGFb SMAD3 inh – blocks TGF-b signaling; HepG2 CAGA-GFP TGF-b/SMAD3 reporter, GFP fluorescence, 18 h; TGF-beta stimulated, 500 pg/mL final; Potency, µM (highest dose often 46.1 µM), usual class: inhibitors; actives 1.2% (n = 410,000); AID 588855; further: nearly all actives have a fitted effect of over 65% in size
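HEPG2 CAGA-GFP reporter cells (1000/well, DMEM with 1% FBS) received compounds, then recombinant TGF-beta at 500 pg/mL final for 18 hours at 37 degrees C. Per-cell GFP summed per well was normalised to unstimulated and stimulated DMSO controls before curve fitting.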
HepG2 tox – kills HepG2 cells in TGF-b inhibitor counter-screen; Potency, µM (top dose mostly 46.1 µM), hits mostly cytotoxic; HepG2 CAGA-GFP viability, ATP luminescence, 18 h; actives 0.76% (n = 410,000)
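HepG2 CAGA-GFP cells (1000/well, DMEM with 1% FBS) received compound, then TGF-beta at 500 pg/mL final, and were incubated 18 hours at 37 degrees C. Viability was read by CellTiter-Glo luminescence. Media-only wells were set as complete cell-killing and DMSO as no toxicity.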
DT40 TDP1 CPT – DT40-hTDP1 cell growth loss with CPT. chicken DT40 Tdp1-/-;hTDP1 cells + 20 nM CPT, ATP luminescence, 48 h. Potency, µM (series often up to 46.2 µM), hits mostly inhibitors. actives 12% (n = 420,000). AID 686979; further: nearly all actives have a fitted effect of over 55% in size
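Chicken DT40 Tdp1-/- cells complemented with human TDP1, 400 cells/well, exposed to compounds plus 20 nM camptothecin for at least 48 h at 37 C; viability read as ATP content by CellTiter-Glo luminescence.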
TDP1 cell noCPT – qHTS for Inhibitors of human tyrosyl-DNA phosphodiesterase 1 (TDP1): qHTS in cells in absence of CPT | DT40 Tdp1-/- hTDP1 cells, no CPT, ATP luminescence, 48 h | Potency, µM (top dose mostly 46.2 µM), usual class: inhibitors | actives 15% (n = 420,000) | AID 686978, 2013; further: nearly all actives have a fitted effect of over 55% in size
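Camptothecin absent (DMSO only). Human TDP1-complemented DT40 knockout cells, 400 cells/well, 37 °C for minimum 48 hr; ATP measured via CellTiter-Glo, 30 min dark incubation, luminescence.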
Each line names hits and unclear results; the compound was inactive in the other large screens. The list is not random: actives were taken first. Their share in the collection is about 18%. Unless noted, the call rests on the fitted dose curve; in most records, active means well fitted curve in the direction sought with a large enough effect; inconclusive means small, poorly fitted or top-dose-only effect, or another doubt; inactive means no such curve, though single readings can be large; an effect the other way counts as inactive or inconclusive.

Cc1cnnn1-c1ccc(C(=O)CCl)cc1	IL1B secr inh -109, DT40 TDP1 CPT 2.3µM, TDP1 cell noCPT 2.6µM
COc1cccc(NC(=O)CSC2=Nc3ccccc3C3=NC(CC(=O)NCc4cccs4)C(=O)N23)c1 (stereo not given)	DT40 TDP1 CPT 10µM, TDP1 cell noCPT inconclusive (no result: IL1B secr inh)
N#CCSc1nnc(-c2sc3ccccc3c2Cl)o1	IL1B secr inh -93.5, DT40 TDP1 CPT inconclusive, TDP1 cell noCPT inconclusive
Cc1cccc(OCC(=O)Nc2ccc(NC(=O)c3ccccc3)cc2)c1	none
COc1ccccc1-c1nnc(NC(=O)CCS(=O)(=O)c2ccccc2)o1	IL1B secr inh -81, TGFb SMAD3 inh inconclusive, DT40 TDP1 CPT 23µM, TDP1 cell noCPT 18µM
CCOc1ccc(Nc2nc3c(S(=O)(=O)c4ccc(C(C)C)cc4)nnn3c3ccsc23)cc1	TGFb SMAD3 inh inconclusive, DT40 TDP1 CPT inconclusive, TDP1 cell noCPT inconclusive (no result: IL1B secr inh)
COc1ccc(C2=NOC(Cn3nc(-c4ccccc4)cc3C(=O)NCc3cccs3)C2)cc1 (stereo not given)	DT40 TDP1 CPT inconclusive, TDP1 cell noCPT 9.2µM
Cn1c(=O)c2c(nc(N3CCCCC3)n2CC(O)COc2ccccc2)n(C)c1=O (stereo not given)	DT40 TDP1 CPT inconclusive, TDP1 cell noCPT 16µM (no result: TDP1 block)
Cc1ccc(/C=C2\SC(N3CCCCC3)=NC2=O)cc1	IL1B secr inh -66, DT40 TDP1 CPT inconclusive, TDP1 cell noCPT inconclusive (no result: TDP1 block)
Cc1ccc2cc(CN(C(=O)c3ccc4c(c3)OCO4)C3CC3)c(N(C)C)nc2c1	none (no result: TDP1 block, IL1B secr inh, TGFb SMAD3 inh, HepG2 tox)
COc1ccccc1N1CCN(C2CCCN(C(=O)CCC(C)=O)C2)CC1 (stereo not given)	none (no result: TDP1 block)
COc1ccc(CCN2C(=O)N(c3ccccc3)C(=O)C2CC(=O)Nc2ccccc2)cc1 (stereo not given)	DT40 TDP1 CPT inconclusive, TDP1 cell noCPT 25.9µM (no result: IL1B secr inh)
O=C(COc1ccc(Cl)cc1Cl)NC(=S)Nc1ccccc1C(=O)O	none (no result: IL1B secr inh, TGFb SMAD3 inh, HepG2 tox, DT40 TDP1 CPT, TDP1 cell noCPT)
Cc1ccc2nc(-c3ccc(F)cc3)c(Cc3cccc(Cl)c3)n2c1	TGFb SMAD3 inh inconclusive, DT40 TDP1 CPT 20.6µM, TDP1 cell noCPT 25.9µM (no result: TDP1 block)
Cc1ccccc1NC(=S)NCc1ccc2[nH]c3c(c2c1)CCCC3	TGFb SMAD3 inh inconclusive, DT40 TDP1 CPT inconclusive, TDP1 cell noCPT 21µM
CC(=O)Nc1ccc(OC(=O)c2ccc(Cl)cc2)cc1	none
CCc1ccc(S(=O)(=O)c2nnn3c2nc(NC(C)C)c2cc(Cl)ccc23)cc1	DT40 TDP1 CPT inconclusive, TDP1 cell noCPT inconclusive (no result: IL1B secr inh)
CC1(C(=O)NS(=O)(=O)C2CC2)CCCN(C(=O)c2cccc(Cl)c2)C1 (stereo not given)	DT40 TDP1 CPT 7.3µM, TDP1 cell noCPT 1.5µM (no result: TDP1 block)
Cc1cc(C)c(S(=O)(=O)N2CCN(C(=O)C3COc4ccccc4O3)CC2)c(C)c1 (stereo not given)	DT40 TDP1 CPT 13µM, TDP1 cell noCPT 9.2µM
O=C(c1ccccc1)c1ccc(CN2C(=O)c3ccccc3C2=O)o1	none
Cc1ccc(-c2nc(N)c3c(-c4ccc(C)cc4)nn(C(C)(C)C)c3n2)cc1	DT40 TDP1 CPT inconclusive
NS(=O)(=O)c1ccc(NC(=O)CSc2nc3ccccc3nc2N2CCOCC2)cc1	TDP1 cell noCPT inconclusive (no result: TDP1 block)
COC(=O)c1ccc(Cl)c(NC(=O)c2cccc([N+](=O)[O-])c2C)c1	none
CCc1ccc2[nH]c3nc(SCc4nnc(-c5ccc(C)cc5)o4)nnc3c2c1	DT40 TDP1 CPT inconclusive, TDP1 cell noCPT inconclusive
CC(=O)NC1=NN(C(C)=O)C(c2ccc(C)cc2)S1 (stereo not given)	none
C=CCn1c(-c2ccc(OC)cc2)csc1=Nc1c(C)n(C)n(-c2ccccc2)c1=O	DT40 TDP1 CPT 21µM, TDP1 cell noCPT 21µM
CC(C)C[C@H]1CNC(=O)C(=O)N1C[C@@H]1CCCN1C[C@H](Cc1ccc(O)cc1)N1C[C@H](Cc2ccccc2)N(CC2CCCCCC2)C(=O)C1=O	DT40 TDP1 CPT inconclusive, TDP1 cell noCPT inconclusive (no result: TDP1 block, TGFb SMAD3 inh, HepG2 tox)
COc1ccc(NC(C)=O)cc1CNC(=O)COc1ccccc1C(=O)Nc1cccc(C)c1C	DT40 TDP1 CPT inconclusive, TDP1 cell noCPT 4.1µM (no result: TDP1 block)
CCOC(=O)C1(CCOc2ccccc2)CCN(Cc2cccc(OC)c2OC)CC1	IL1B secr inh -88, DT40 TDP1 CPT inconclusive, TDP1 cell noCPT 21µM (no result: TDP1 block)
CCCOc1ccc(NC(=O)CC2C(=O)N(c3ccc(F)cc3)C(=O)N2CC(C)C)cc1 (stereo not given)	DT40 TDP1 CPT inconclusive, TDP1 cell noCPT inconclusive (no result: IL1B secr inh)
CCN(CC(=O)Nc1ccc(Br)cc1)CC(=O)Nc1cc(C)on1	DT40 TDP1 CPT inconclusive, TDP1 cell noCPT inconclusive
COc1cccc(Nc2ncc3nc(-c4cn(C)c5ccccc45)c(=O)n(CCC#N)c3n2)c1	none (no result: TDP1 block, IL1B secr inh, TGFb SMAD3 inh, HepG2 tox)
O=C(OCc1cn([C@H]2CN(C(=O)c3cccs3)[C@@H](c3ccc(Cl)cc3)C[C@@H]2O)nn1)c1ccccc1	DT40 TDP1 CPT 23µM, TDP1 cell noCPT inconclusive (no result: TDP1 block)
COC(=O)c1ccc(CN2CCCC(CO)(Cc3ccccc3F)C2)cc1 (stereo not given)	none (no result: TDP1 block)
CC(=O)NCC1COc2ccccc2O1 (stereo not given)	none (no result: TDP1 block)
O=C(NCCO)c1ccc(Cl)c(Cl)c1	none
CCOC(=O)C1(CCOc2ccccc2)CCN(Cc2cccc(F)c2)CC1	IL1B secr inh inconclusive, TGFb SMAD3 inh inconclusive, DT40 TDP1 CPT 16µM, TDP1 cell noCPT 5.8µM (no result: TDP1 block)
